This note sets out measurements from PubChem BioAssay.

Several values for one entry are separate records, joined by “and”; a condition that tells them apart may be missing. Equal values may be shown once. Results filed as inconclusive are left out. For some of these results: Potency and affinity values are given separately. Activity calls are given as the source filed them. Unless noted, the rule behind the calls is not given here.

For assay [1], the target named is ATP-dependent translocase ABCB1 (Homo sapiens) (UniProt P08183). Briefly: MDR1 (ABCB1) efflux transporter inhibition, cell-based (AID 377; in the data active = fluorescence slope change above about 50%). As to conditions: MDR1-expressing cells, fluorescent substrate accumulation slope; stronger effect = higher value; concentration not given here.
Assay [2] can be described thus: polyglutamine-triggered caspase-3 activation inhibitors, cell-based (AID 1583). As to conditions: polyglutamine-induced caspase-3 activation, cell assay; stronger effect = higher value;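 tested at 10 µM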.
Assay [3] in a line: suppressors of polyQ aggregation in yeast, 75Q-TubU reporter (AID 1593). As to conditions: Yeast 75Q polyglutamine aggregation reporter.
The nature of assay [4]: rescue of polyQ-huntingtin neuronal dysfunction in worms, whole organism, C. elegans mechanosensory neurons, N-terminal huntingtin (AID 1599). Conditions: touch response, stronger effect = higher value.
A short description of assay [5]: inhibitors of mitochondrial cytochrome c release, biochemical, purified mitochondria (AID 1603).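 Note: mouse liver mitochondria challenged with calcium chloride; signal normalized to the plate average as 100%.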 As to conditions: stronger effect = lower value.
A short description of assay [6]: inhibitors of polyQ protein aggregation (AID 1604). As to conditions: polyglutamine-induced protein aggregation inhibition assay; stronger effect = higher value; tested at 2.5 µM.
Assay [7] in a line: enhancers of glutamate uptake in motor neurons, MN-1 cell line (AID 1612).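 Note: tested at 1 µM final; 0% = mean of DMSO vehicle wells on each plate; positive means more glutamate uptake than control and negative means less.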 Conditions: MN-1 motor neuron cells, stronger effect = higher value.
Assay [8] is described as follows: suppressors of polyglutamine aggregation in yeast, 75Q-TubH (AID 1616). Conditions: S. cerevisiae 75Q-TubH polyglutamine aggregation suppression; stronger effect = higher value.
Assay [9] can be described thus: circadian clock period modulators, cell-based, LOPAC library, luminescence reporter (AID 2774).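 Note: values are relative to mean of DMSO wells on each plate.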 As to conditions: circadian reporter cells, at 7 µM, actives lie on both sides.
Assay [10] can be described thus: hESC survival regulators, cell-based (AID 493140).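 Note: cells exposed to compounds for four days before counting.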 As to conditions: human embryonic stem cell survival screen; stronger effect = higher value.
The target of assay [11] is 6-phosphogluconate dehydrogenase, decarboxylating (Homo sapiens) (UniProt P52209). Briefly: 6PGD enzyme inhibitors, primary screen, biochemical, human, recombinant enzyme, NADPH absorbance (AID 1159550;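 active = at least 20% inhibition of 6-phosphogluconate dehydrogenase activity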). As to conditions: recombinant 6PGD, NADPH absorbance 341 nm; at 10 µM; stronger effect = higher value.
Assay [12] is described as follows: differential killing of epithelial or mesenchymal cells, primary screen, imaging, PC-3E GFP, TEM4-18 mCherry, co-culture (AID 1345086;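 active = compounds killing one labelled cell type while sparing the other, by normalised counts and ratio limits, not self-fluorescent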;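 for all read-outs here: cells exposed to compound for 72 h before imaging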;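 for red/green cell ratio (normalised): normalised mesenchymal count divided by normalised epithelial count so high means epithelial killing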). Conditions: imaging cell counts, at 1 µM; for red/green cell ratio (normalised): actives lie on both sides.
For assay [13], the system named is Aerobactin synthetase IucA (Klebsiella pneumoniae hvKP1). Description: Biochemical IucA enzyme inhibition primary screen of the Spectrum library (AID 1346200).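 Note: 100% = wells without compound and 0% = wells lacking enzyme.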 As to conditions: malachite green pyrophosphate, A620, at 8 µM, stronger effect = lower value.
A short description of assay [14]: survival rescue of mitochondrial mutant cells in low glucose, primary screen, MELAS cybrids, Rieske KO mouse fibroblasts, CellTiter-Glo (AID 1508586;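 active = mean z-score across replicates of 1.96 or higher in either the MELAS or the Rieske mutant cell line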;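 note: z relative to plate mean and SD of compound and empty wells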).
Assay [15] deals with Mitogen-activated protein kinase 7 (Homo sapiens) (UniProt Q13164). Description: ERK5 transactivation activators in reporter cells, primary screen, cell-based, HTS (AID 1508626;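 active = luciferase signal above three times the same-plate solvent-only control wells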;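 note: luciferase driven by Gal4-ERK5 fusion binding five Gal4 sites before minimal TATA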). As to conditions: HeLa Gal4-ERK5 transactivation, 18 h, at 5 µM, stronger effect = higher value.
Assay [16] in a line: viability rescue of complex I mutant cybrids, primary screen, cell-based, galactose medium, ATP luminescence (AID 1645843;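 active = z-score of at least 1.8 in each of two replicates, scored against plate mean and spread of sample wells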;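 note: positive z means more ATP and so rescue of galactose-driven cybrid death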). Conditions: complex I mutant cybrid cells, 72 h, stronger effect = higher value.
Assay [17] in a line: liver-stage malaria parasite growth inhibition, primary screen, cell-based, HepG2, luciferase luminescence, HepG2 viability (AID 624349; in the data active = parasite load remaining mostly below about 12%, no sharp cut-off; inactive = mostly above about 10%;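 note: 100% = mean of DMSO negative control wells on the same plate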). As to conditions: P. berghei liver stage in HepG2, luciferase luminescence, concentration not given here; parasite load remaining: stronger effect = lower value; viability: measured here: HepG2 viability without parasites.
The nature of assay [18]: sensitizers of A549 cells to miR-34 induction, primary screen, imaging, A549 dox-inducible miR-34, nuclei and caspase counts (AID 1347080;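 active = compounds whose cell count with miR-34 switched on is under 0.7 times the count with it off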). Conditions: A549 miR-34 inducible, Hoechst nuclei count, 48 h.
The nature of assay [19]: reducers of polyQ inclusions in PC12 cells, cell-based, NGF-treated PC12, GFPQ80 (AID 1614).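 Note: lower means fewer inclusions and 0 means no inclusions at all.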 Conditions: PC12 NGF-treated GFP-polyQ80 inclusion reduction.
Where [20] appears, read: measured here: epithelial PC-3E GFP cell survival.
Where [21] appears, read: measured here: mesenchymal TEM4-18 mCherry cell survival.
The mark [22] stands for this setting: measured here: relative caspase fold change +Dox/-Dox.
The mark [23] stands for this setting: measured here: total cells with miR-34 induction, stronger effect = lower value.
The mark [24] stands for this setting: measured here: total cells without miR-34 induction.

Chain of 6-phosphogluconate dehydrogenase, decarboxylating (Homo sapiens) (P52209 whole entry, looked up): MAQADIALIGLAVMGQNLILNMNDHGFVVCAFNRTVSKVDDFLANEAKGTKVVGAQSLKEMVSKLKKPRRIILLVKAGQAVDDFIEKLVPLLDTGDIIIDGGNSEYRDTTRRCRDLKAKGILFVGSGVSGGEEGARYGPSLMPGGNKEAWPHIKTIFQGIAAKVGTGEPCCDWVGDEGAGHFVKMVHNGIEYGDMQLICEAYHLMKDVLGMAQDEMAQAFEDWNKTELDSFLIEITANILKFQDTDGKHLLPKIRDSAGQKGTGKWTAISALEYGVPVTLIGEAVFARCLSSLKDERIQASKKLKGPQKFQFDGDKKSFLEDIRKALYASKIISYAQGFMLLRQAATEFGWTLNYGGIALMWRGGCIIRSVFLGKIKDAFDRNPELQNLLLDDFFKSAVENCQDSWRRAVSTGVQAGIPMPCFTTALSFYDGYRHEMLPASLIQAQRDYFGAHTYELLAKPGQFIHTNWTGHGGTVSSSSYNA
Chain of Mitogen-activated protein kinase 7 (Homo sapiens) (Q13164 whole entry, looked up, the tested form may be a part): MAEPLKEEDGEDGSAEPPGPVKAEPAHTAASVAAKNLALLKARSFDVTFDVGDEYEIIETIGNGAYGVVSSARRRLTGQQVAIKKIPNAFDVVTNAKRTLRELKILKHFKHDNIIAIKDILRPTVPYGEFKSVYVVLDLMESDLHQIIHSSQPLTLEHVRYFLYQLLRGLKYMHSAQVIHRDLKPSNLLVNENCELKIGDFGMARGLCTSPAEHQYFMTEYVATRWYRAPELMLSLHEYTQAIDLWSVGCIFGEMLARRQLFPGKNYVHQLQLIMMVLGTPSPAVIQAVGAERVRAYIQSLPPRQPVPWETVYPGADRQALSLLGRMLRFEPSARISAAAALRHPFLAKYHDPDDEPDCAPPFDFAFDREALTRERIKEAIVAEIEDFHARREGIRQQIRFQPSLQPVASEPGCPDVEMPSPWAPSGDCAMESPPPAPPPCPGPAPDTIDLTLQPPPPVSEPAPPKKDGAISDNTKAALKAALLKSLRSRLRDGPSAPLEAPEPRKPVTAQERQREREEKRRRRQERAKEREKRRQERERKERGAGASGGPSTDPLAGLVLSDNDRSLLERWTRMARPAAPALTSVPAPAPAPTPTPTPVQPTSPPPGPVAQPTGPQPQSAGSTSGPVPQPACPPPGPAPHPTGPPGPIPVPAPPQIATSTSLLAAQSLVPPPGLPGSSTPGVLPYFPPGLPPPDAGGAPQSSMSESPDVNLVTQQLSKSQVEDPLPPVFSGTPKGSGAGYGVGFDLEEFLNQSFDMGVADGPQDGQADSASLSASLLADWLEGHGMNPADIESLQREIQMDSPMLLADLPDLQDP
Chain of ATP-dependent translocase ABCB1 (Homo sapiens) (P08183 whole entry, looked up): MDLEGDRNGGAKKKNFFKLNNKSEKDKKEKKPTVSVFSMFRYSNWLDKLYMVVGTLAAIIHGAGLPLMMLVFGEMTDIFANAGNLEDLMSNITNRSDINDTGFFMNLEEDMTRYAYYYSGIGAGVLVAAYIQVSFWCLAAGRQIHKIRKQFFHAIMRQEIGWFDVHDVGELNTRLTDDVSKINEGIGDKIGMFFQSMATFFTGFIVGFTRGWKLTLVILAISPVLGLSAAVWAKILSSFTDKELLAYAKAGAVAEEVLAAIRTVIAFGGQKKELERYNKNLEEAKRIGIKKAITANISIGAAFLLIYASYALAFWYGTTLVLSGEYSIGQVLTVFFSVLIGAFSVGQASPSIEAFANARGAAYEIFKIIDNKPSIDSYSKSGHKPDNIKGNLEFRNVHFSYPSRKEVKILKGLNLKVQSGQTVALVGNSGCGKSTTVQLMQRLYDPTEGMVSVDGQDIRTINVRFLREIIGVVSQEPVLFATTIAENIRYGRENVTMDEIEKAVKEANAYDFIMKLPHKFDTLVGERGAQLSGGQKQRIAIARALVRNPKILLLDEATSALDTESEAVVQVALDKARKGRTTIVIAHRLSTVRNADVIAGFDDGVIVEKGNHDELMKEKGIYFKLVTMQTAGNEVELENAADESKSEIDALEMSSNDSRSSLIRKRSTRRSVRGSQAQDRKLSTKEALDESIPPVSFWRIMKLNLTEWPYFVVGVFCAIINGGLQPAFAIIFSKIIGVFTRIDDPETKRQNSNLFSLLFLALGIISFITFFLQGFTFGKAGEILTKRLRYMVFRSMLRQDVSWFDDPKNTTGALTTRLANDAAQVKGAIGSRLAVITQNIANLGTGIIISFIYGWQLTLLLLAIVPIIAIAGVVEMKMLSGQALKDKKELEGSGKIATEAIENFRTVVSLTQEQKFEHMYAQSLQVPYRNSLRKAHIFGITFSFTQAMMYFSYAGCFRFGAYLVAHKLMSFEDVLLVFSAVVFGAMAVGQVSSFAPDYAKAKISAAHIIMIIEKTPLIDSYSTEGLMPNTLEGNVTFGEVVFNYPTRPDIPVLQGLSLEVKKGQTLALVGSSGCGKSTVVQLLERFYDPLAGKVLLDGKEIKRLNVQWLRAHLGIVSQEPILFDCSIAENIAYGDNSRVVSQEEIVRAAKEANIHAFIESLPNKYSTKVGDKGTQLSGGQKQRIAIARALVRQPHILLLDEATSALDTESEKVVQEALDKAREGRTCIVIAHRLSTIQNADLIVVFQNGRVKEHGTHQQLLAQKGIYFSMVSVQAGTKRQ

Broadly, the inhibition is the change of the read-out against control, counted positive when it falls. Regarding `CC[C@@]1(O)C(=O)OCc2c1cc1n(c2=O)Cc2cc3ccccc3nc2-1`, the fluorescence slope change in assay [1] was 24.5% (inactive). The results for the inhibition in assay [2] and in assay [11] were -22.8% and 3.3% (inactive), respectively. In assay [3], this compound gave a score of 1.92. Further, the rescue above control in assay [4] is 0. Also, in assay [5], the cytochrome c release ratio was determined as 0.94. Moreover, in assay [6], the inhibition of aggregation was -7.84%. Also, in assay [7], the glutamate uptake change was -25.7%. This compound also displayed an aggregation suppression score in assay [8] of 1.49. The period change in assay [9] was -0.48 h (inactive). Further, the survival in assay [10] is 0.833 (inactive). Besides, the red/green cell ratio (normalised) in [12] is 1.07 (inactive). The figures for the normalised cell number in assay [12] (setting [20]) and in [12] (setting [21]) were 0.28 and 0.3, respectively. For the same compound, the activity remaining in assay [13] is 107% (inactive). For the same compound, the z-score was -0.725 (inactive) and -0.263 (inactive) and -1.18 (inactive) in [14] (MELAS cybrid survival, CellTiter-Glo 48 h, stronger effect = higher value); 0.467 and -0.232 and -0.237 in assay [14] (Rieske KO mouse fibroblast survival, CellTiter-Glo 72 h); -0.96 (inactive) and -0.91 (inactive) and -2.17 (inactive) in assay [16]. Further, in assay [15], the luciferase signal is 28 AU (inactive).

Consider `CCOCN(C(=O)CCl)c1c(C)cccc1CC`, for which the inhibition in [11] is 4.9% (inactive).

Usually viability stands for a read-out of living cells in per cent, often relative to untreated cells. As for `COc1ccc(C[C@H]2NC[C@H](O)[C@H]2OC(C)=O)cc1`, the values for the inhibition in assay [2] and in [11] were 72.2% and -19.6% (inactive), respectively. This compound displayed a score in assay [3] of 0.1. The compound also gave a rescue above control in assay [4] of 20.1. In addition, the cytochrome c release ratio in assay [5] worked out at 0.83. In assay [6], the inhibition of aggregation amounted to 100%. Besides, in [7], the glutamate uptake change was -57.2%. The compound further yielded an aggregation suppression score in assay [8] of 0.0246. Also, in assay [17], the parasite load remaining is -43.5% (inactive) and -0.655% (inactive). In assay [17], the viability is 60.3% and 76.2%. Also, the red/green cell ratio (normalised) in [12] is 0.63 (inactive). In addition, the normalised cell number in [12] (setting [20]) was 0.16; in assay [12] (setting [21]), 0.1. Moreover, the activity remaining in [13] is 92.2% (inactive). Further, the fold change in assay [18] (stronger effect = lower value) is 0.919 (inactive) and 1.04 (inactive); in assay [18] (setting [22]), 1.66. The cell count is 1170 and 1230 in assay [18] (setting [23]); 1270 and 1190 in [18] (setting [24]). Moreover, in assay [15], the luciferase signal was 16 AU (inactive). Further, in assay [16], the z-score is -0.88 (inactive).

Take `c1ccc2c(c1)cc1ccc3cccc4ccc2c1c34`: in assay [11], the inhibition was 5.92% (inactive). Moreover, in assay [12], the red/green cell ratio (normalised) was 0.86 (inactive). Further, the results for the normalised cell number in [12] (setting [20]) and in assay [12] (setting [21]) were 1.22 and 1.05, respectively.

`COc1cc2c3cc1Oc1cc(ccc1O)C[C@@H]1c4c(cc(OC)c(O)c4Oc4ccc(cc4)C[C@H]3N(C)CC2)CCN1C`: the inhibition in [11] was -17.6% (inactive).

In the case of `COc1cc2c(cc1OC)C(C)NCC2` (configuration not stated), the survival in assay [10] was 7.17 (inactive). Moreover, the parasite load remaining in assay [17] is 65.2% (inactive) and 87.3% (inactive). For the same compound, the viability in [17] is 106% and 76.1%. For the same compound, the inhibition in assay [11] is -13.1% (inactive). For the same compound, the red/green cell ratio (normalised) in [12] is 1.03 (inactive). In addition, the values for the normalised cell number in assay [12] (setting [20]) and in assay [12] (setting [21]) were 0.91 and 0.94, respectively. Besides, the activity remaining in assay [13] was 101% (inactive). The fold change is 0.83 (inactive) in assay [18] (stronger effect = lower value) and 1.56 in assay [18] (setting [22]). Moreover, the cell count in assay [18] (setting [23]) came out at 9140; in assay [18] (setting [24]) it was 11000. For the same compound, in assay [15], the luciferase signal was 36 AU (inactive).

As for `N[C@H](CO)Cc1ccccc1`, the inhibition in assay [11] was 1.18% (inactive). For the same compound, the red/green cell ratio (normalised) in [12] was 1 (inactive). In addition, the normalised cell number in assay [12] (setting [20]) stood at 1.16; in assay [12] (setting [21]), 1.17. Besides, the activity remaining in [13] is 102% (inactive).

As to `[N-]=[N+]=CC(=O)OCC(N)C(=O)O` (configuration not stated), the inhibition in assay [2] was 30.9%; in [11] it was 12.8% (inactive). The same compound registered a score in assay [3] of 1.27. Besides, the rescue above control in assay [4] came to 6.35. Further, the cytochrome c release ratio in assay [5] is 1.1. In addition, the inhibition of aggregation in assay [6] was -39.4%. In addition, the glutamate uptake change in assay [7] was -10.2%. In assay [19], this compound displayed an inclusion score of 1. Moreover, the aggregation suppression score in assay [8] was 0.586. The parasite load remaining in assay [17] is 3.63% (inactive). Further, in [17], the viability came to 82.2%. Also, in assay [12], the red/green cell ratio (normalised) was 1.35 (inactive). The normalised cell number in assay [12] (setting [20]) is 0.86; in [12] (setting [21]), 1.16. The activity remaining in assay [13] is 105% (inactive). The values for the fold change in assay [18] (stronger effect = lower value) and in assay [18] (setting [22]) were 0.832 (inactive) and 1.38, respectively. Besides, the figures for the cell count in assay [18] (setting [23]) and in assay [18] (setting [24]) were 601 and 722, respectively.
